Test results as given in PubChem BioAssay (NCI).
This is part of a sample that, as a whole, favours compounds with a hit. Of some 83,000 tested, about 20% had one in any assay.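 Note: values are percent growth. 100 is the growth of untreated cells, values between 100 and 0 indicate rising inhibition; between -100 and 0 indicates cell death.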 Activity calls are given as the source filed them. Rule for the calls: active = growth percent below 10; inactive = the rest.

What was measured:
Test in all cases: NCI-60 one-dose screen, 48 h (100 = growth as untreated, 0 = no growth, -100 = all killed)
Settings in all cases: 10 µM unless noted
NCI-H23 lung = tested on: NCI-H23 lung
NCI-H226 lung = tested on: NCI-H226 lung
NCI-H322M lung = tested on: NCI-H322M lung
HOP-62 NSCLC = tested on: HOP-62 NSCLC
NCI-H460 lung = tested on: NCI-H460 lung
HOP-92 NSCLC = tested on: HOP-92 NSCLC
NCI-H522 lung = tested on: NCI-H522 lung
A549/ATCC NSCLC = tested on: A549/ATCC NSCLC
786-0 renal = tested on: 786-0 renal
COLO 205 colon = tested on: COLO 205 colon

Measured: growth

Cn1cc(-c2ccc3nc(-c4ccc(CC(=O)ONc5cc(C(C)(C)C)on5)cc4)cnc3c2)cn1
inactive: NCI-H23 lung 43.7% | NCI-H226 lung 43.2% | NCI-H322M lung 22.8% | HOP-62 NSCLC 37.1% | NCI-H460 lung 25.2% | HOP-92 NSCLC 30.3% | NCI-H522 lung 39.4% | A549/ATCC NSCLC 31.1% | 786-0 renal 23.1% | COLO 205 colon 51.3%

CCCC/C(CC)=N\NS(=O)(=O)c1ccc([N+](=O)[O-])cc1
inactive: NCI-H23 lung 95.9% | NCI-H226 lung 93.4% | NCI-H322M lung 109% | HOP-62 NSCLC 96.7% | NCI-H460 lung 105% | HOP-92 NSCLC 91.6% | NCI-H522 lung 90.9% | A549/ATCC NSCLC 89.1% | 786-0 renal 103% | COLO 205 colon 105%

COc1ccc(-c2cc(-c3cc(OC)c(OC)c(OC)c3)c(C#N)c(=O)n2CCCCC(=O)NO)cc1
inactive: NCI-H23 lung 67.4% | NCI-H226 lung 82.3% | NCI-H322M lung 75.1% | HOP-62 NSCLC 65% | NCI-H460 lung 55.3% | HOP-92 NSCLC 51.9% | NCI-H522 lung 54.6% | A549/ATCC NSCLC 71.9% | 786-0 renal 83.7% | COLO 205 colon 84.3%

Nc1n[nH]c2cccc(C#Cc3cccc(C(=O)Nc4cc(C(F)(F)F)cc(C(F)(F)F)c4)c3)c12
inactive: NCI-H23 lung 73.8% | NCI-H226 lung 42.7% | NCI-H322M lung 96.7% | HOP-62 NSCLC 93.8% | NCI-H460 lung 76.5% | HOP-92 NSCLC 36.9% | NCI-H522 lung 35.1% | A549/ATCC NSCLC 80.4% | 786-0 renal 103% | COLO 205 colon 81%

O=C(/C=C/c1cccc(Cl)c1)c1ccc(Nc2nc(Nc3ccc(F)cc3)nc(Nc3ccc(Cl)cc3)n2)cc1
inactive: NCI-H23 lung 97.9% | NCI-H226 lung 118% | NCI-H322M lung 96.6% | HOP-62 NSCLC 91.9% | NCI-H460 lung 143% | HOP-92 NSCLC 72.9% | NCI-H522 lung 102% | A549/ATCC NSCLC 87.1% | 786-0 renal 99.1% | COLO 205 colon 108%

COc1cc(NS(=O)(=O)c2ccc(-c3cnc(C4CC4)o3)cc2)ccc1F
active: NCI-H522 lung 0.251% | COLO 205 colon 3.71%
inactive: NCI-H23 lung 33.6% | NCI-H226 lung 36.7% | NCI-H322M lung 49.5% | HOP-62 NSCLC 41.8% | NCI-H460 lung 18.7% | HOP-92 NSCLC 33.8% | A549/ATCC NSCLC 34.4% | 786-0 renal 31.4%

COc1ccc2c(c1)N(CCO)C1=C(C(=O)OC1)C2c1cccc(F)c1 (stereo not given)
inactive: NCI-H23 lung 25.6% | NCI-H226 lung 45% | NCI-H322M lung 46.5% | HOP-62 NSCLC 36.9% | HOP-92 NSCLC 57.4% | A549/ATCC NSCLC 16.1% | 786-0 renal 27.9%
active: NCI-H460 lung 6.1% | NCI-H522 lung 6.05% | COLO 205 colon -22.6%

CC(=O)/C(=C\c1c(-c2ccccc2)[nH]c2ccccc12)S(C)(=O)=O
inactive: NCI-H23 lung 33.7% | NCI-H226 lung 69.1% | NCI-H322M lung 58.2% | HOP-62 NSCLC 50.5% | HOP-92 NSCLC 42% | NCI-H522 lung 29.6% | A549/ATCC NSCLC 42.8% | 786-0 renal 22.8% | COLO 205 colon 21.2%
active: NCI-H460 lung 4.15%

CC1=NC2=Nn3c(c4cnn(-c5ccccc5)c4n/c3=N\N)NN2C(c2ccccc2)=C1
inactive: NCI-H23 lung 87.5% | NCI-H226 lung 90.7% | NCI-H322M lung 87.6% | HOP-62 NSCLC 96.1% | NCI-H460 lung 88.5% | HOP-92 NSCLC 74.3% | NCI-H522 lung 89% | A549/ATCC NSCLC 96% | 786-0 renal 104% | COLO 205 colon 107%

CC(=O)Oc1ccc(/C(=C(\C)c2ccc(Cl)cc2)c2ccc(OCCN3CCCCC3)cc2)cc1
active: 786-0 renal -35.5% | COLO 205 colon -52.4%
inactive: NCI-H23 lung 46.9% | NCI-H226 lung 70.7% | NCI-H322M lung 84.7% | HOP-62 NSCLC 52.8% | NCI-H460 lung 20.2% | HOP-92 NSCLC 49.4% | NCI-H522 lung 21.2% | A549/ATCC NSCLC 31.7%

Nc1c(C(=O)Nc2ccccc2F)sc2nc3c(cc12)CCCC3
inactive: NCI-H23 lung 51.2% | NCI-H226 lung 63.5% | NCI-H322M lung 63.1% | HOP-62 NSCLC 23.7% | NCI-H460 lung 12% | HOP-92 NSCLC 11.9% | NCI-H522 lung 23% | A549/ATCC NSCLC 39.5% | 786-0 renal 33.2% | COLO 205 colon 13%

CCCCNCCCCCNc1cc(OC)cc2cccnc12
inactive: NCI-H23 lung 101% | NCI-H226 lung 96.5% | NCI-H322M lung 106% | HOP-62 NSCLC 88% | NCI-H460 lung 106% | HOP-92 NSCLC 49.2% | NCI-H522 lung 94% | A549/ATCC NSCLC 95.9% | 786-0 renal 90.1% | COLO 205 colon 93.7%

CCSC(SCC)c1ccc(Cl)cc1
inactive: NCI-H23 lung 95.1% | NCI-H226 lung 102% | NCI-H322M lung 123% | HOP-62 NSCLC 98.5% | NCI-H460 lung 103% | HOP-92 NSCLC 101% | NCI-H522 lung 107% | A549/ATCC NSCLC 102% | 786-0 renal 110% | COLO 205 colon 117%

Nc1c(C(=O)Nc2ccncc2)sc2nc3c(cc12)C(O)CCC3 (stereo not given)
inactive: NCI-H23 lung 93.3% | NCI-H226 lung 90.2% | NCI-H322M lung 84.1% | HOP-62 NSCLC 98.7% | NCI-H460 lung 102% | HOP-92 NSCLC 88.2% | NCI-H522 lung 78.8% | A549/ATCC NSCLC 91.9% | 786-0 renal 93.8% | COLO 205 colon 113%

CN(C)S(=O)(=O)c1cccc(C(=O)Nc2nc(-c3ccc(F)c(F)c3)cs2)c1
inactive: NCI-H23 lung 45.7% | NCI-H226 lung 46.7% | NCI-H322M lung 106% | HOP-62 NSCLC 99.5% | NCI-H460 lung 49.4% | HOP-92 NSCLC 67.1% | NCI-H522 lung 25.2% | A549/ATCC NSCLC 60.1% | 786-0 renal 64.9% | COLO 205 colon 103%

C=C(C)[C@@H]1CC[C@]2(CO)CC[C@]3(C)[C@H](CC[C@@H]4[C@@]5(C)CC[C@H](NCO)C(C)(C)[C@@H]5CC[C@]43C)[C@@H]12
inactive: NCI-H226 lung 72.5% | HOP-92 NSCLC 42.2%
active: NCI-H23 lung -20.9% | NCI-H322M lung -83.7% | HOP-62 NSCLC -61.9% | NCI-H460 lung -86.1% | NCI-H522 lung -42.7% | A549/ATCC NSCLC -45.7% | 786-0 renal -94% | COLO 205 colon -57.1%

COc1ccc(C2=C(Nc3ccc(C(=O)Nc4ccccc4)cc3)C(=O)N(C)C2=O)cc1
inactive: NCI-H23 lung 88.7% | NCI-H226 lung 95.2% | NCI-H322M lung 88.7% | HOP-62 NSCLC 72.2% | NCI-H460 lung 108% | HOP-92 NSCLC 117% | NCI-H522 lung 59.9% | A549/ATCC NSCLC 78.2% | 786-0 renal 105% | COLO 205 colon 105%

O=S(=O)(Nc1cc(Cl)ccc1Cl)c1ccc(-c2cnc(C3CC3)o2)cc1
inactive: NCI-H23 lung 52.8% | NCI-H226 lung 40.3% | NCI-H322M lung 59.4% | HOP-62 NSCLC 39.8% | NCI-H460 lung 24.8% | HOP-92 NSCLC 40.4% | A549/ATCC NSCLC 45.2% | 786-0 renal 33% | COLO 205 colon 43.5%
active: NCI-H522 lung 0.738%

O=C(Nc1nc2cc(C(=O)N3CCN(C(c4ccccc4)c4ccccc4)CC3)ccc2o1)c1ccc(NC2CCCCC2)c([N+](=O)[O-])c1
inactive: NCI-H23 lung 69.5% | NCI-H226 lung 65.1% | NCI-H322M lung 59.4% | HOP-62 NSCLC 47.4% | NCI-H460 lung 46.8% | HOP-92 NSCLC 73.3% | NCI-H522 lung 64.2% | A549/ATCC NSCLC 56.1% | 786-0 renal 53.6% | COLO 205 colon 79.7%

O=C1Nc2ccc(C(=O)O)cc2/C1=N/c1nnc(Sc2ccccc2)s1
inactive: NCI-H23 lung 104% | NCI-H226 lung 98.5% | NCI-H322M lung 116% | HOP-62 NSCLC 95% | NCI-H460 lung 107% | HOP-92 NSCLC 102% | NCI-H522 lung 94.3% | A549/ATCC NSCLC 99.9% | 786-0 renal 102% | COLO 205 colon 124%

CC(=O)c1c(C)nc2ccccc2c1/C=C/c1ccc(F)cc1
inactive: NCI-H23 lung 81.7% | NCI-H226 lung 77.2% | NCI-H322M lung 96.8% | HOP-62 NSCLC 92% | NCI-H460 lung 91.5% | HOP-92 NSCLC 75.6% | NCI-H522 lung 69.2% | A549/ATCC NSCLC 83.8% | 786-0 renal 89.4% | COLO 205 colon 104%

O=C(C[C@]1(O)C(=O)Nc2ccccc21)c1cccc(C(F)(F)F)c1
inactive: NCI-H23 lung 92.5% | NCI-H226 lung 86.3% | NCI-H322M lung 84.4% | HOP-62 NSCLC 78.8% | NCI-H460 lung 97.4% | HOP-92 NSCLC 77.3% | NCI-H522 lung 87.1% | A549/ATCC NSCLC 99.2% | 786-0 renal 95.7% | COLO 205 colon 89.5%

Cc1cc(=O)n(C(=O)Nc2ccccc2Cl)c2cc(O)ccc12
inactive: NCI-H23 lung 98.6% | NCI-H226 lung 98.7% | NCI-H322M lung 88.7% | HOP-62 NSCLC 89.2% | NCI-H460 lung 100% | HOP-92 NSCLC 79.7% | NCI-H522 lung 95.2% | A549/ATCC NSCLC 101% | 786-0 renal 103% | COLO 205 colon 100%

C=C1C(=O)O[C@H]2[C@H]1CC/C(COC(=O)NCc1ccc(Cn3c(=O)sn(CCCCC)c3=O)cc1)=C\CC[C@@]1(C)O[C@@H]21
inactive: NCI-H23 lung 78.6% | NCI-H226 lung 75.4% | NCI-H322M lung 93.4% | HOP-62 NSCLC 81.2% | NCI-H460 lung 92.6% | A549/ATCC NSCLC 89.3% | 786-0 renal 32.1%
active: HOP-92 NSCLC -15.6% | NCI-H522 lung -68.6% | COLO 205 colon -20.8%

CN1CCN(c2cc(Nc3cc(C4CC4)[nH]n3)nc(Nc3ccc(CC(=O)NCc4cccc(F)c4)cc3)n2)CC1
inactive: NCI-H23 lung 23.2% | NCI-H322M lung 20.5% | NCI-H460 lung 13% | NCI-H522 lung 61.2% | A549/ATCC NSCLC 24.3% | 786-0 renal 18.3%
active: NCI-H226 lung 3.21% | HOP-62 NSCLC 8.32% | HOP-92 NSCLC -15.6% | COLO 205 colon -54.9%

N#CC(C#N)N=Nc1ccc(Br)cc1
active: HOP-92 NSCLC -34.1% | NCI-H522 lung 7.59% | COLO 205 colon -28.7%
inactive: NCI-H23 lung 24.6% | NCI-H226 lung 79% | NCI-H322M lung 100% | HOP-62 NSCLC 80.1% | NCI-H460 lung 95.8% | A549/ATCC NSCLC 83.5% | 786-0 renal 35.4%

N#Cc1ccc(O)c(C2=NCC(c3ccccc3)O2)c1 (stereo not given)
active: NCI-H522 lung -12.8%
inactive: NCI-H23 lung 44.6% | NCI-H226 lung 68% | NCI-H322M lung 55.9% | HOP-62 NSCLC 29.7% | NCI-H460 lung 19.9% | HOP-92 NSCLC 60.6% | A549/ATCC NSCLC 32% | 786-0 renal 33.2% | COLO 205 colon 36%
